Ten molecules from ChEMBL document CHEMBL3988442, “University of Dundee, Small-Polar-MMV Screening Library” (2021) can be followed below.

Common to all, as to set-up: scale not given: direction of the effect not stated beside the values
For experiment [1], the target named is Protein translocase subunit SecA (Escherichia coli (strain K12)) (UniProt P10408). The experiment can be described thus: Assay to Identify E. coli SecA ATPase Inhibitors. In kind it is functional. To be noted: 30 µM.
Experiment [2] has as its target T1, Ubiquitin-activating enzyme e1, putative (Leishmania donovani (strain BPK282A1)) (UniProt E9BSI1).
T1 sequence (whole entry): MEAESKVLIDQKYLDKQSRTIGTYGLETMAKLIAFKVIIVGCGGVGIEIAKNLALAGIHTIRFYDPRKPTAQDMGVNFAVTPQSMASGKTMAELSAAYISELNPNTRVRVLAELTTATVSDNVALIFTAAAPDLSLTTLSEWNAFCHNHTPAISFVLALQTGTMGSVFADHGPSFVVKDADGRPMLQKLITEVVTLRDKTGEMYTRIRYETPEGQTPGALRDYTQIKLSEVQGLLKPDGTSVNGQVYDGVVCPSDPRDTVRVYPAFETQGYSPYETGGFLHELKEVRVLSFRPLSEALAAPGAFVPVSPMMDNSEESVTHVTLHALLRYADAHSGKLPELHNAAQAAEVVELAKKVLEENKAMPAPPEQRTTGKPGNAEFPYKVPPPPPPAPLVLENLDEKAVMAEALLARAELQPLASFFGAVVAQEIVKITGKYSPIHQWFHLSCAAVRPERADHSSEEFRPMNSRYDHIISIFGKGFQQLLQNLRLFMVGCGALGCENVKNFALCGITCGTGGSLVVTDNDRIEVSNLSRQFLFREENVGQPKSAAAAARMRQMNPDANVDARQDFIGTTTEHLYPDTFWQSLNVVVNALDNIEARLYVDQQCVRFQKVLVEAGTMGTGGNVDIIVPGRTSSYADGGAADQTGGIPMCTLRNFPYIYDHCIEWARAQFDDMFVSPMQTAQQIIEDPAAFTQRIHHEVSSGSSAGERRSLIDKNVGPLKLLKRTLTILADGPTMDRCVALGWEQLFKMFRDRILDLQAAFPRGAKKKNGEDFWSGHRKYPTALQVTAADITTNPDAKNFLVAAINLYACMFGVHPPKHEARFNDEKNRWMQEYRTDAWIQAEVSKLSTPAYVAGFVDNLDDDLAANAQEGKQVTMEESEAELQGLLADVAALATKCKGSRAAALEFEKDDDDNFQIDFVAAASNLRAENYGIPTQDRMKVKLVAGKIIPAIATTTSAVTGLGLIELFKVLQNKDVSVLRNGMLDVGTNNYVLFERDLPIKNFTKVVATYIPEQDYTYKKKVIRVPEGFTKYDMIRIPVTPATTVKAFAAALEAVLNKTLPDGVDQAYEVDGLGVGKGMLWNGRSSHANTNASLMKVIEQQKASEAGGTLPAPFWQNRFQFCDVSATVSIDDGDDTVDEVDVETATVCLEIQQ
As to the kind of experiment: Leishmania donovani Ubiquitin Activating Enzyme (LdE1). It is filed as functional. As to conditions: 30 µM.

Experiment [3] concerns the target AMP-activated protein kinase, AMPK (Homo sapiens) (UniProt P54646+O43741+P54619+Q9UGJ0+Q9Y478+Q13131+Q9UGI9). As to the kind of experiment: AMP-dependent Kinase enzyme assay. An in vitro enzyme assay that detects ADP turnover that is directly proportional to AMPK activity. This uses naive AMPK that is activated during the assay with MK-8722. In kind it is functional. To be noted: 30 µM.

Experiment [4] addresses Sialic acid-binding Ig-like lectin 9 (Homo sapiens) (UniProt Q9Y336). The experiment can be described thus: Hs-Siglec9 ALPHAscreen SOP 20170721. As to conditions: 10 µM.
Another experiment deals with Trypanosoma cruzi. As to the kind of experiment: Trypanosoma cruzi phosphomannomutase and mannose-1-phosphate guanylyltransferase assay. It is filed as functional. As to conditions: 10 µM.
For experiment [5], the target named is T2, Arginase-2, mitochondrial (Homo sapiens) (UniProt P78540).
T2 sequence (whole entry): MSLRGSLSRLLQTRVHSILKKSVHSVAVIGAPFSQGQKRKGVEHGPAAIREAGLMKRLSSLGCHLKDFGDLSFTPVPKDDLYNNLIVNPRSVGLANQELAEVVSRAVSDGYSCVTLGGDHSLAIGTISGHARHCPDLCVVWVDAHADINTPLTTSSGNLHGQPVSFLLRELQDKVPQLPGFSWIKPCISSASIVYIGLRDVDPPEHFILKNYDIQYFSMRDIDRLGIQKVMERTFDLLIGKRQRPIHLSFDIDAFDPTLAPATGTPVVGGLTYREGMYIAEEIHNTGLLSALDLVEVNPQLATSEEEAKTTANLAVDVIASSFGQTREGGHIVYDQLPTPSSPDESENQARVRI
The experiment can be described thus: in vitro enzyme assay to detect the production of urea directly proportional to the activity of Arginase II. Note: in the data most compounds retested in dose-response had high values. To be noted: 33.3 µM. It is filed as functional.

In experiment [6] the target is T3, Proteasome subunit beta (Trypanosoma cruzi) (UniProt O96673).
T3 sequence (whole entry): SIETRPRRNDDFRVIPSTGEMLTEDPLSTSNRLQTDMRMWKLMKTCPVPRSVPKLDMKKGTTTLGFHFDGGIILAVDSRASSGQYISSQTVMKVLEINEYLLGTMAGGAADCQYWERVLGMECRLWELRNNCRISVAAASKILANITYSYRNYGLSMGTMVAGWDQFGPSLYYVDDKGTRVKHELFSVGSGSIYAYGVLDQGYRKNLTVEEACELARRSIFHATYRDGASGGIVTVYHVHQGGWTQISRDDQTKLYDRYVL
The experiment can be described thus: Trypanosoma cruzi proteasome chymotrypsin-like activity (TcProtChymo) assay. Note: in the data most compounds retested in dose-response had high values. In kind it is functional. As to conditions: 9.37 µM.

For a further experiment, the species on record is Homo sapiens. The experiment can be described thus: To identify inhibition of the IFN signalling (Jak-Stat) pathway via expression of an eGFP reporter gene under the control of an IFN-stimulated response element (ISRE) containing MxA promoter. It is filed as functional. To be noted: 30 µM. (A reporter such as luciferase makes a cellular process visible.)

The target in experiment [7] is T4, Tyrosyl-tRNA synthetase, putative (Trypanosoma cruzi (strain CL Brener)) (UniProt Q4DSP6).
T4 sequence (whole entry): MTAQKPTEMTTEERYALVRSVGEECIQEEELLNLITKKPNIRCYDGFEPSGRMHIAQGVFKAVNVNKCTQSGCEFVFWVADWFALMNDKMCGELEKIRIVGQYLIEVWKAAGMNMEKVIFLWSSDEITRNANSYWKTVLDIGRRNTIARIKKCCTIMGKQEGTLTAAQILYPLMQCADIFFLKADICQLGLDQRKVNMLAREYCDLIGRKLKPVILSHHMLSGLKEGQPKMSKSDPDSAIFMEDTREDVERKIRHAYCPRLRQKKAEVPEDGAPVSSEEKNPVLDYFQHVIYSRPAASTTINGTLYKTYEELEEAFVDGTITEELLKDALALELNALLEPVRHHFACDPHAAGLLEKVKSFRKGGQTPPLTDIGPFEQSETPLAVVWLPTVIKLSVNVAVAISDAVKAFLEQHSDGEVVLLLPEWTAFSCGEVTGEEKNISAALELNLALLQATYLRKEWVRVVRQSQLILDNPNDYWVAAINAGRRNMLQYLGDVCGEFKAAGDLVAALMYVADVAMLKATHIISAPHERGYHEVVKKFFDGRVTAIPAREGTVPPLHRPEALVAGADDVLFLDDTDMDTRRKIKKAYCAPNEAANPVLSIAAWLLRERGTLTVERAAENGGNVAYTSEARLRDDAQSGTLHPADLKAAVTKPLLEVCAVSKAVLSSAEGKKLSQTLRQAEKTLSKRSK
The experiment can be described thus: Trypanosoma cruzi tyrosyl tRNA synthetase (TcYRS) _High Tyrosine SOP. Note: in the data most compounds retested in dose-response had high values. It is filed as functional. To be noted: 30 µM.

Experiment [8] has as its target T4, Tyrosyl-tRNA synthetase, putative (Trypanosoma cruzi (strain CL Brener)). The experiment can be described thus: Trypanosoma cruzi tyrosyl tRNA synthetase (TcYRS) SOP. In kind it is functional. As to conditions: 30 µM.
The target in experiment [9] is Chromo domain-containing protein 1 (Saccharomyces cerevisiae (strain ATCC 204508 / S288c) (Baker's yeast)) (UniProt P32657). As to the kind of experiment: ScCHD-1 Enzyme Inhibition Assay. Note: in the data most compounds retested in dose-response had high values. As to conditions: 30 µM. It is filed as functional.

For some assays here: Entries with a potency or affinity are not part of this list.

Sequence of Protein translocase subunit SecA (Escherichia coli (strain K12)) (P10408 whole entry): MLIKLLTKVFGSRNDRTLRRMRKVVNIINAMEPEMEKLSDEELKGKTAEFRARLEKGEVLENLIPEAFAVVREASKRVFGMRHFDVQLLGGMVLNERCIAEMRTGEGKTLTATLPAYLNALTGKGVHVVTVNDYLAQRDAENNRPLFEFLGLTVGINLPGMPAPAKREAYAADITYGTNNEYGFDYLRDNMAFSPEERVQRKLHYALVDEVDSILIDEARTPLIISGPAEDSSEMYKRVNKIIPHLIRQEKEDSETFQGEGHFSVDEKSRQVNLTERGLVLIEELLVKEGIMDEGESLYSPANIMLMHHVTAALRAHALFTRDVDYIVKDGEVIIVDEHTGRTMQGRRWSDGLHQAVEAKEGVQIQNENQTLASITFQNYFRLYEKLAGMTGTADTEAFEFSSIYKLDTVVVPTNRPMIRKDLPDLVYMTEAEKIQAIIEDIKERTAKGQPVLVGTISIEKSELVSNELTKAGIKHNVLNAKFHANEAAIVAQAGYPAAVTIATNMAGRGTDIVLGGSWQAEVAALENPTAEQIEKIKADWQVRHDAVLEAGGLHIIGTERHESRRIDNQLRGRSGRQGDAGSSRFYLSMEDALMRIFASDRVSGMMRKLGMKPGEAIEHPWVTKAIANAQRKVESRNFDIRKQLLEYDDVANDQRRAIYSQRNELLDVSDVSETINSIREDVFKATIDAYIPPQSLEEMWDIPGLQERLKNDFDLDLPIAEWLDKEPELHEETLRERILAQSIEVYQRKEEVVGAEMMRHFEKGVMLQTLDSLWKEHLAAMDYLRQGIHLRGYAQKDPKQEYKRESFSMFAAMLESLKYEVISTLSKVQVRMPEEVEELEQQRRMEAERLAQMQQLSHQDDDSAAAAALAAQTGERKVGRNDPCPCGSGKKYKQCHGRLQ
Sequence of Sialic acid-binding Ig-like lectin 9 (Homo sapiens) (Q9Y336 whole entry): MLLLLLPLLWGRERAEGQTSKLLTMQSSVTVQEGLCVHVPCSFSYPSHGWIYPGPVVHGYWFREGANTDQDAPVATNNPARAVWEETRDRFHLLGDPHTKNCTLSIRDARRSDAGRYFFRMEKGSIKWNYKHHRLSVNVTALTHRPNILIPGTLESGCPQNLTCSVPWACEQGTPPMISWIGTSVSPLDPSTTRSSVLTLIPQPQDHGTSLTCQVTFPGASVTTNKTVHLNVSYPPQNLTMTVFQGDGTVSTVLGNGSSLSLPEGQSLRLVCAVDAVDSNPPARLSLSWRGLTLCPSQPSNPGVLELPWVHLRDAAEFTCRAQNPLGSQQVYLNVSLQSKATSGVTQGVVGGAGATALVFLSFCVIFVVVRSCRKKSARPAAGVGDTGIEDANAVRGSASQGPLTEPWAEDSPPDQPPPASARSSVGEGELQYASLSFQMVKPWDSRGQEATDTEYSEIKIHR
Sequence of Chromo domain-containing protein 1 (Saccharomyces cerevisiae (strain ATCC 204508 / S288c) (Baker's yeast)) (P32657 whole entry, the tested form may be a part): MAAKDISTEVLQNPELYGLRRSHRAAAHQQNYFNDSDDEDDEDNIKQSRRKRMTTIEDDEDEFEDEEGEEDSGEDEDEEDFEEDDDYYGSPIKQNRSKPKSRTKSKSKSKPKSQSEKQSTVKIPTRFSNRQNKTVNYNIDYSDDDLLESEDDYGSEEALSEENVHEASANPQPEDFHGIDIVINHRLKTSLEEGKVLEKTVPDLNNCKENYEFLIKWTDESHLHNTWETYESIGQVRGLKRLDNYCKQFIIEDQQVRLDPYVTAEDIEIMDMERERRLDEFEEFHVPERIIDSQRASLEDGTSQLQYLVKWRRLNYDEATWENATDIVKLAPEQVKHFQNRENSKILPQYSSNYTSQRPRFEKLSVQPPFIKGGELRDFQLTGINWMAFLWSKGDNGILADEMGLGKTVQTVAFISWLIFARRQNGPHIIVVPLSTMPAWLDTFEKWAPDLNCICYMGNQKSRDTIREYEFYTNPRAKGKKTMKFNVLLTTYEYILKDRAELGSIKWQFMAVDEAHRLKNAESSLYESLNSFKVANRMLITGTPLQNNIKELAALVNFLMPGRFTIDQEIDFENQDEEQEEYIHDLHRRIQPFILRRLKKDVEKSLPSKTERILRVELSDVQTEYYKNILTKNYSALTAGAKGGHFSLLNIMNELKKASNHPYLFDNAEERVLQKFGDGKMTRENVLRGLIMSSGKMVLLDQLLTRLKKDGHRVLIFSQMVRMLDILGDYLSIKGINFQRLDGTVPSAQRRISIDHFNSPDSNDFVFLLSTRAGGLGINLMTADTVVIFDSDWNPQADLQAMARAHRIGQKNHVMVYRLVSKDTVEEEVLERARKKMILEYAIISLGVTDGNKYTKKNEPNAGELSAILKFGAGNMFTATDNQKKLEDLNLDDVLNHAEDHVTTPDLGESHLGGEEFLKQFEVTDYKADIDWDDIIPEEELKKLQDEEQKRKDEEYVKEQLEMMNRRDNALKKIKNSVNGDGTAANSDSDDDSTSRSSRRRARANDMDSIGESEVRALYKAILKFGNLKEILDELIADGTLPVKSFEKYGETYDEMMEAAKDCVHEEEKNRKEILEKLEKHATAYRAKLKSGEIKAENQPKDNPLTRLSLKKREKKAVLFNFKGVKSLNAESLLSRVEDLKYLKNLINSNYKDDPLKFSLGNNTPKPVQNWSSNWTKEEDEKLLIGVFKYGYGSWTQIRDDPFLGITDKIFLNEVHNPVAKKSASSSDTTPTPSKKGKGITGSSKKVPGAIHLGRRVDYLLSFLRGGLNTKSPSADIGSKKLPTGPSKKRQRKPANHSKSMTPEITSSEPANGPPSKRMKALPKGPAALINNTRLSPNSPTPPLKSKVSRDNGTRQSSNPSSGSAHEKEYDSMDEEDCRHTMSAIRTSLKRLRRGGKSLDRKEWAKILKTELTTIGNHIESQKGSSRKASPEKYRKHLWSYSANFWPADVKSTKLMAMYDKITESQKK

On to `COc1cccc(CN2CCCC2c2c(C)nn(C)c2C)c1` (stereo not given), for which the Percent Effect is -1.8% in [1]; -2.53% in experiment [2]; -4.49% in [3]; 11.6% in [4]; 0.661% in the experiment on Trypanosoma cruzi; 0.38% in [5]. Moreover, the Percent Effect is -1.72% in experiment [6]; -9.36% in the experiment filed under Homo sapiens; 5.42% in experiment [7]; -1.27% in experiment [8]; -3.67% in experiment [9].

In the case of `CC(=O)N1CCCN(C(=O)c2ccn(-c3cccc(Cl)c3)n2)CC1`, the Percent Effect in experiment [1] was -2.55%; in experiment [2] it was 15.6%; in experiment [3], -0.208%; in experiment [4], -4.72%; with Trypanosoma cruzi it was -4.31%; in [5], -1.42%. Further, the Percent Effect in [6] is 12.8%; in the experiment listed under Homo sapiens, 10.3%; in experiment [7] it was 5.83%; in experiment [8] it was 14.6%; in [9], -6%.

For `Cc1ncc(CN2Cc3ccccc3O[C@]3(CC[C@H](CO)CC3)C2)cn1`, the Percent Effect in experiment [1] was -1.38%; in experiment [2] it was 6.76%; in [3], 8.93%; in [4] it was 6.44%; in the experiment on Trypanosoma cruzi, -2.57%; in experiment [5], 0.696%. Besides, the Percent Effect in experiment [6] was 0.78%; in the experiment listed under Homo sapiens it was 8.08%; in experiment [7], 3.23%; in experiment [8] it was 9.09%; in experiment [9], -4.96%.

Regarding `CC(=O)Nc1ccc(-n2ccc3nc(N4CCCC4)ncc3c2=O)cc1`, the Percent Effect in [1] was -3.46%; in experiment [2], -9.33%; in [3] it was 1.45%; in experiment [4], 1.82%; in the experiment on Trypanosoma cruzi, -2.36%; in experiment [5] it was 0.88%. The Percent Effect in [6] was 3.14%; in the experiment filed under Homo sapiens it was -5.51%; in experiment [7], 1.06%; in experiment [8] it was -7.69%; in experiment [9] it was 3.54%.

Turning to `COC(=O)CNC(=O)CSCc1nc(O)c2c(C)c(C)sc2n1`, the Percent Effect in [1] is -1.31%; in [2], -6.67%; in experiment [3], 14.7%; in [4] it was 4.89%; in the experiment with Trypanosoma cruzi, -3.93%; in experiment [5], 3.7%. Further, the Percent Effect in [6] is 9.8%; in the experiment listed under Homo sapiens it was -3.69%; in experiment [7] it was 3.17%; in experiment [8] it was 0%; in experiment [9], -4.91%.

With `CNc1cc(CNC(=O)c2ccccc2)nc(-c2ccncc2)n1`, the Percent Effect was -5.75% in experiment [1]; 9.46% in [2]; 9.36% in experiment [3]; -2.66% in experiment [4]; 3.56% in the experiment with Trypanosoma cruzi; -71.7% in [5]. Moreover, the Percent Effect in experiment [6] is 15.8%; in the experiment filed under Homo sapiens it was 1.41%; in experiment [7] it was 5.38%; in experiment [8], 14.3%; in [9], -13.8%.

For the molecule `COCc1noc(-c2ccc(N(C)Cc3cc(C)no3)nc2)n1`, the Percent Effect in [1] was -1.27%; in experiment [2], 0%; in experiment [3], -1.25%; in experiment [4], 9.06%; in the experiment with Trypanosoma cruzi, 5.79%; in experiment [5], 10.9%. The Percent Effect in experiment [6] was 6.9%; in the experiment filed under Homo sapiens it was 17.1%; in experiment [7] it was 5.82%; in [8], 7.32%; in experiment [9], -6.04%.

As to `O=C(CCc1cc2n(n1)CCCN(Cc1ccccc1F)C2)NC1CC1`, the Percent Effect in [1] is -3.75%; in experiment [2], 1.39%; in experiment [3], 1.32%; in [4] it was 0.0735%; in the experiment on Trypanosoma cruzi it was 6.71%; in [5] it was -2.21%. Moreover, the Percent Effect was 10.2% in experiment [6]; -26.8% in the experiment listed under Homo sapiens; 2.1% in [7]; 5.13% in [8]; -4.12% in experiment [9].

Take `COCC(NC(=O)c1cnn(C)c1)c1cccc(C(F)(F)F)c1` (stereo not given): the Percent Effect in [1] is -8.86%; in experiment [2], 0%; in experiment [3] it was -3.2%; in [4], -6.41%; in the experiment on Trypanosoma cruzi, -4.11%; in experiment [5] it was 0.455%. Further, the Percent Effect in experiment [6] was 7.28%; in the experiment listed under Homo sapiens, -1.62%; in [7] it was 0%; in [8] it was 0%; in experiment [9], 0.364%.

Take `Cn1cc(Br)c(=O)c(NS(=O)(=O)c2ccc(F)cc2)c1`: the Percent Effect in experiment [1] was -0.436%; in [2] it was 2.7%; in experiment [3], -1.93%; in [4], 10.6%; in the experiment with Trypanosoma cruzi, 5.41%; in [5], -0.476%. The Percent Effect in experiment [6] was 10.5%; in the experiment listed under Homo sapiens, 2.64%; in [7], 2.65%; in experiment [8], 12.2%; in experiment [9], -2.91%.
